Measured values taken from PubChem BioAssay AID504332 (National Center for Advancing Translational Sciences (NCATS), 2011).
Screen size: about 350,000 compounds; about 31,000 (8.9%) were called active. Entries that show only a call come without a potency. Not shown: some 15% with an inconclusive outcome. Calls come from the whole dose curve; as a rule, active = well fitted inhibition curve with a large enough effect; inconclusive = small, poorly fitted or top-dose-only effect; inactive = no such curve, though single readings can be large or run the other way. For the sample, actives were picked, then their nearest neighbours and some compounds at random.

Target: Histone-lysine N-methyltransferase EHMT2 (Homo sapiens) (UniProt Q96KQ7)
Assay: qHTS Assay for Inhibitors of Histone Lysine Methyltransferase G9a; note: nearly all actives have a fitted effect of over 75% in size
Conditions: G9a H3K9 monomethylation, AlphaScreen, 2 h; series mostly up to 59 µM
Outline: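 Quantitative HTS format: methyltransferase activity on a biotin-tagged H3K9 peptide is measured by AlphaScreen, using a rabbit anti-monomethyl-H3K9 antibody with streptavidin donor and anti-IgG acceptor beads. Final levels are 20 nM enzyme, 500 nM peptide, 20 uM SAM; 2 h RT.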
Potency is the fitted concentration of half-maximal effect.

Histone-lysine N-methyltransferase EHMT2 (Homo sapiens), sequence (Q96KQ7 913-1193 limits assumed): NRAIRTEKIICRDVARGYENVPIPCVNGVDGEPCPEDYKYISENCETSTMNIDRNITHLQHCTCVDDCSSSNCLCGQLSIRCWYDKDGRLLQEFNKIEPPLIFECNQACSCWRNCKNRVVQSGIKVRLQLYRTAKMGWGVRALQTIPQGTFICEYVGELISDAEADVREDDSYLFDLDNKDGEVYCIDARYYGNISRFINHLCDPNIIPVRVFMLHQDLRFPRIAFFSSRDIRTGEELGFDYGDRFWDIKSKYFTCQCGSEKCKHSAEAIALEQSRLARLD

SMILES | Potency | activity, negative = inhibition
CCOc1cc(/C=C(\C#N)c2nc(-c3cccs3)c(NC(C)=O)s2)ccc1O | inactive | –
CC(=O)Nc1ccc(S(=O)(=O)N2CCN(S(=O)(=O)c3cccs3)CC2)cc1 | inactive | –
COC(=O)C1=C(C)N(C(C)c2ccccc2)C(=O)/C1=C\c1ccco1 (centres undefined) | 35.5 µM (active) | –
CN(C(=O)CC1C(=O)NCCN1Cc1ccc(F)cc1Cl)C1CCCCC1 (centres undefined) | – | 0.263% [at 102 µM] (inactive)
CCOc1ccc(C(NC(=O)c2cc(OC)c(OC)c(OC)c2)c2cc(Cl)c3cccnc3c2O)cc1 (centres undefined) | inactive | –
COCCn1nnnc1C(c1cc2ccc(OC)cc2[nH]c1=O)N1CCc2ccccc2C1 (centres undefined) | 5.62 µM (active) | –
COC(=O)C1=CO[C@@H](O[C@@H]2O[C@H](CO)[C@@H](O)[C@H](O)[C@H]2O)C2C1C[C@H](O)[C@@H]2C (some centres undefined) | – | 1.46% [at 2.33 µM] (inactive)
CN(CC(=O)NCc1ccncc1)S(=O)(=O)c1ccc(Br)cc1 | – | 9.67% [at 102 µM] (inactive)
Cc1ccc(CSCC2Nc3ccc(C(=O)N4CCN(c5ccc(F)cc5)CC4)cc3NC2=O)cc1 (centres undefined) | 2.24 µM (active) | –
Cc1ccc(NC(=O)c2cn3c4c(ccc(Cl)c4c2=O)OC(C)C3)cc1C (centres undefined) | inactive | –
Cn1c(SCC(=O)c2ccc(F)cc2)nnc1-c1ccccn1 | inactive | –
CCc1ccc(CN(Cc2ccco2)C(=O)COc2ccc(Cl)c(C)c2)cc1 | inactive | –
COc1ccc2c(CC(=O)Nc3nnc(C4CC4)s3)coc2c1 | inactive | –
COc1cccc(C(=O)NC(=O)Nc2ccc(-c3cc(C(F)(F)F)nn3-c3ccccc3)cc2)c1 | inactive | –
Cc1oc2ccc(O)c(CN3CCC(C)CC3)c2c1C(=O)Nc1ccccc1 | inactive | –
COc1cccc(NC(=O)NCCN2CCCCC2)c1 | – | 11.8% [at 102 µM] (inactive)
Cc1cc(C)cc(NC(=O)C(OC(=O)c2ccc(O)cc2)c2ccccc2)c1 (centres undefined) | – | -7.57% [at 12.7 µM] (inactive)
O=C(Nc1cccc(C(F)(F)F)c1)c1cnccn1 | inactive | –
COc1cccc(CNc2nc(C(F)(F)F)nc3ccccc23)c1 | inactive | –
Cc1ccccc1CS(=O)(=O)CC1Nc2ccc(C(=O)NCc3ccc(Cl)cc3)cc2NC1=O (centres undefined) | 10 µM (active) | –
O=C(Nc1nnc(CCOCCOCCc2nnc(NC(=O)c3ccco3)s2)s1)c1ccco1 | 14.1 µM (active) | –
CC(=O)c1ccc(N2CCN(S(=O)(=O)c3ccc4c(c3)CC(=O)N4C)CC2)cc1 | – | 0.477% [at 102 µM] (inactive)
COc1ccc(Cl)cc1N(C)C(=O)c1cc2c(=O)oc3ccc(C)cc3c2s1 | inactive | –
COc1cc(OC)c(NC(=O)c2cc(S(=O)(=O)N3CCCC3)cn2C)cc1Cl | inactive | –

SMILES | Potency | activity, negative = inhibition
COc1ccc(C(=O)NC(=S)Nc2ccc(N3CCCC3)cc2)cc1OC | 3.98 µM (active) | –
COCC(C)NS(=O)(=O)c1ccc(N2CCCCS2(=O)=O)cc1 (centres undefined) | inactive | –
CCc1ccc(S(=O)(=O)NCC(O)COc2ccc(OC)cc2)cc1 (centres undefined) | inactive | –
CC1(C)Oc2ccc3ccc(=O)oc3c2/C(=C/NCCO)C1=O | 35.5 µM (active) | –
O=C(CN1CCCCCC1)Nc1ccc(Cl)cc1F | – | -4.75% [at 102 µM] (inactive)
CCCCCN(C(=O)CCC(=O)OCC(=O)NC1CCC(C)CC1)c1c(N)n(CCCC)c(=O)[nH]c1=O (centres undefined) | – | 6.8% [at 0.501 µM] (inactive)
COc1ccc(C(=O)N(Cc2ccccc2)c2ccc(C)cc2)cc1S(=O)(=O)N1CCOCC1 | – | 8.07% [at 0.501 µM] (inactive)
CN=C1S/C(=C\c2c(OC)cc(OC)cc2OC)C(=O)N1C | inactive | –
CN1CCN(C2(CNC(=O)COc3ccc(C(C)(C)C)cc3)CCCCC2)CC1 | inactive | –
CCOC(=O)CN1C(C(=O)c2ccccc2)=C(OC(=O)C(C)(C)C)c2ccccc2S1(=O)=O | inactive | –
Cc1nnc(SCC(=O)NCc2ccccc2)s1 | inactive | –
COc1ccc(C(=O)ON=C2c3ccccc3-c3ccccc32)cc1OC | inactive | –
O=c1o[nH]c(-c2ccccc2)c1N=Nc1c(F)cccc1Cl | 28.2 µM (active) | –
COc1ccc(NC(=O)CN(C)C(=O)/C=C/c2cn(Cc3ccccc3)nc2-c2cccnc2)cc1 | 7.94 µM (active) | –
COc1cc(Cl)c(C)cc1NC(=O)CSc1nnc(-c2cccnc2)n1Cc1ccco1 | 39.8 µM (active) | –
O=C(Nc1ccccc1F)C(c1ccccc1)N1Cc2ccccc2C1=O (centres undefined) | inactive | –
COc1cccc(C(=O)Nc2ccc(-c3cc(C(F)(F)F)nn3-c3ccccc3)cc2)c1 | inactive | –
Cc1cccc(OCCSc2nc3ccccc3n2CC(=O)N2CCCCC2)c1C | 12.6 µM (active) | –
Cc1cccc(NC(=O)CSc2ncc(-c3ccccc3)[nH]2)c1C | inactive | –
COC(=O)Cc1ccc(NC(=S)NCc2ccccc2)cc1 | inactive | –
COc1cccc(CNC(=O)C(=O)NCC(c2cccs2)S(=O)(=O)c2ccccc2)c1 (centres undefined) | inactive | –
CC(C)c1cc(C(=O)O)on1 | inactive | –
Cc1cccc(C)c1NC(=O)CNC(=O)C1CCCC1 | – | 26.8% [at 12.7 µM] (inactive)
CC(C)(C)CC(C)(C)NCC(O)COCCOc1ccc(Br)cc1 (centres undefined) | inactive | –

SMILES | Potency | activity, negative = inhibition
COc1ccc(-c2nc3ccccc3n2CCC(C)C)cc1OC | inactive | –
COc1ccc(-c2cn(-c3ccc(C)cc3)c(=O)n2CC(=O)Nc2ccc(OC)c(OC)c2)cc1 | inactive | –
Cc1c(Cl)cccc1NC(=O)Cn1cc(C(=O)c2cccs2)c2ccccc21 | inactive | –
COc1cc(/C=C2\C(=N)N3N=C(CC(=O)N4CCOCC4)SC3=NC2=O)cc(OC)c1OC | – | 78.5% [at 102 µM] (inactive)
Cc1ccc(S(=O)(=O)N2CCN(CC(=O)N/N=C/c3cc([N+](=O)[O-])ccc3Cl)CC2)cc1 | inactive | –
S=c1[nH]nc(/C=C/c2ccccc2)o1 | 22.4 µM (active) | –
C=C(C)C1CC=C(C)/C(=N/NC(=O)CCCNc2cccc(C)c2)C1 (centres undefined) | inactive | –
CCCn1c(O)c(CN2CCCC(C)C2)c(C)c(C#N)c1=O (centres undefined) | 14.1 µM (active) | –
COc1ccc(CNC(=O)C2=Cc3cccc(OC)c3OC2)cc1OC | inactive | –
CCN(CC)c1nn2c(=O)c(C(=O)NCCc3ccccc3)cnc2s1 | inactive | –
COCC1CCN(C(=O)c2ccc3oc(Cc4ccccc4)nc3c2)C1 (centres undefined) | inactive | –
O=C(/C=C/Nc1ccccc1OC(F)(F)F)C(F)(F)F | inactive | –
CC(C)CN(C(=O)c1ccc2c(c1)OCO2)C1CCS(=O)(=O)C1 (centres undefined) | inactive | –
O=C(CNC(=O)c1ccccc1F)c1ccc(Br)cc1 | inactive | –
CN1CCN(c2nc(Nc3ccc(O)cc3)nc3ccccc23)CC1 | 25.1 µM (active) | –
O=C(Nc1ccc(Oc2ccccc2)cc1)C1CCN(S(=O)(=O)c2ccc(Cl)cc2)CC1 | inactive | –
CN(CC1CCCO1)S(=O)(=O)c1ccc(C(=O)Nc2ccc([N+](=O)[O-])cc2)cc1 (centres undefined) | inactive | –
COc1ccc(-c2nc(C)c(CCNC(=O)c3ccc(C(F)(F)F)cc3)s2)cc1OC | inactive | –
Cc1ccc(NC(=S)Nc2ccc(F)cc2)cc1 | – | 0.197% [at 102 µM] (inactive)
COc1ccc(-c2csc(NC3OC(=O)c4ccccc43)n2)cc1 (centres undefined) | inactive | –
O=C(NCC(c1ccco1)S(=O)(=O)c1cccs1)c1ccc(F)cc1 (centres undefined) | inactive | –
COc1cnc(-c2ccccn2)nc1Oc1ccc(C(C)(C)C)cc1 | inactive | –
Cc1ccc(C)n1-c1nnc(N2CCC(C(=O)NCc3ccccc3Cl)CC2)s1 | inactive | –
Cc1sc2nc(CSCC(=O)NC3CCCCC3)[nH]c(=O)c2c1C | – | -8.21% [at 0.501 µM] (inactive)

SMILES | Potency | activity, negative = inhibition
Cc1ccc(-c2cc(C(F)(F)F)c(C#N)c(SCC(=O)Nc3ccccc3)n2)cc1 | inactive | –
CCOc1ccc(C(CC(=O)O)NC(=O)Cc2ccccc2)cc1OC (centres undefined) | – | -10.4% [at 102 µM] (inactive)
CN(C)C(CNC(=O)c1cccc(S(=O)(=O)Nc2ccc(Br)cc2)c1)c1ccco1 (centres undefined) | 50.1 µM (active) | –
COc1ccc([C@H]2CC(=O)C=C(/C=C/c3ccccc3)C2)cc1 | – | -12.4% [at 2.33 µM] (inactive)
CN(C)S(=O)(=O)c1cc(C(=O)Nc2ccn(C)n2)c(Cl)cc1Cl | – | 19.1% [at 12.7 µM] (inactive)
O=c1cc(COc2cccc(C(F)(F)F)c2)nc2sc3c(n12)CCCC3 | inactive | –
O=C(COc1ccccc1)OCc1cc(=O)n2nc(-c3cccs3)sc2n1 | inactive | –
Cc1sc2nc(SCCO)n(-c3ccccc3)c(=O)c2c1C | inactive | –
Cc1ccc2nc(CNC(=O)c3ccccc3)[nH]c2c1 | inactive | –
O=C(c1ccc2c(c1)N(Cc1ccccc1)C(=O)c1ccccc1S2(=O)=O)N1CCC(Cc2ccccc2)CC1 | inactive | –
CSc1ccc(NC(=O)Cn2nnnc2-c2ccccc2F)cc1 | inactive | –
Cc1ccccc1CNC(=O)Cn1c(C)c2cnn(-c3ccccc3)c(=O)c2c1C | inactive | –
O=C(NCCS(=O)(=O)NCc1ccc(F)cc1)c1ccccc1 | inactive | –
COc1cccc(-n2nc(C(=O)N3CCN(Cc4ccccc4)CC3)c3ccccc3c2=O)c1 | inactive | –
Cc1cccc(N2CCN(C(=O)c3cc4c(=O)oc5ccccc5c4s3)CC2C)c1 (centres undefined) | inactive | –
CN=C1C=C/C(=N/N=c2\ccn(O)cc2C)C=C1C | 7.94 µM (active) | –
CC(C)c1ccc(NC(=O)CN(C)S(=O)(=O)c2ccc3c(c2)c(=O)n(C)c(=O)n3C)cc1 | inactive | –
CCN1C(=O)[C@H]2[C@@H](c3ccc(-c4ccc(F)cc4)cc3)N[C@@](Cc3ccccc3)(C(=O)OC)[C@H]2C1=O | – | 15.2% [at 2.33 µM] (inactive)
NC(=S)N/N=C/c1ccc([N+](=O)[O-])cc1 | inactive | –
CCN1CCN(CCCCOc2ccccc2F)CC1 | 10 µM (active) | –
O=C(Cc1ccccc1)Nc1ccc(C(=O)Nc2ccccc2C(=O)O)cc1 | inactive | –
CCc1ccc(S(=O)(=O)c2nnn3c2nc(NCc2ccccc2OC)c2cc(Cl)ccc23)cc1 | inactive | –
